An excerpt weighted towards active compounds, which were near 18% of everything screened.
HepG2 viability – qHTS for Inhibitors of TGF-b: Cytotox Counterscreen; HepG2 CAGA-GFP viability, ATP luminescence, 18 h; Potency, µM (titrated, usually from 46.1 µM), for inactives: at the top dose activity change, negative = cytotoxicity, usual class: cytotoxic; 0.76% of 410,000 active; also: potency is read from the fitted curve at half-maximal effect
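HepG2 CAGA-GFP cells (1000/well, DMEM with 1% FBS) received compound, then TGF-beta at 500 pg/mL final, and were incubated 18 hours at 37 degrees C. Viability was read by CellTiter-Glo luminescence. Media-only wells were set as complete cell-killing and DMSO as no toxicity.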
TDP1 block – qHTS Assay for Inhibitors of Tyrosyl-DNA Phosphodiesterase (TDP1); recombinant TDP1, AlphaScreen DNA substrate cleavage; AID 485290, 2010; 0.28% of 350,000 active; Potency, µM (titrated, usually from 130 µM), inactives show at the top dose activity change, negative = inhibition, hits mostly inhibitors; Tyrosyl-DNA phosphodiesterase 1 (Homo sapiens), Q9NUW8; also: potency is read from the fitted curve at half-maximal effect; % is scaled to controls: 0 for no effect and ±100 for the full control effect; nearly all actives have a fitted effect of over 40% in size
Target sequence (Q9NUW8 whole entry, looked up): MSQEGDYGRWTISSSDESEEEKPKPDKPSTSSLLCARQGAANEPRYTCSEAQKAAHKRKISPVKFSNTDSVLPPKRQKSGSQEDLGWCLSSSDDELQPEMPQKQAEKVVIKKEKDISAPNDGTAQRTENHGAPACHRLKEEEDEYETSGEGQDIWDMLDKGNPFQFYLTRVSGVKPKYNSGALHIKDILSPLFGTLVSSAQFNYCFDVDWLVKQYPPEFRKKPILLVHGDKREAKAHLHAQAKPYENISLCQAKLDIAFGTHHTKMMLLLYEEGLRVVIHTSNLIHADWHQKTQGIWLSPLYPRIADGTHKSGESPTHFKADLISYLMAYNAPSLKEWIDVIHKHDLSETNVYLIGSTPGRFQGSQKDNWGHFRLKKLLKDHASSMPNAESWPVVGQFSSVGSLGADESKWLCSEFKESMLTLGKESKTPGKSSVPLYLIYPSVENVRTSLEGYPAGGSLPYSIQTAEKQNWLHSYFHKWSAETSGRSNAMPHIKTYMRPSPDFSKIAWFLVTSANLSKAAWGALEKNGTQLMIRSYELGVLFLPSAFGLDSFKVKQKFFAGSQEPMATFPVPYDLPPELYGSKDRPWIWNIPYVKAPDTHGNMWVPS
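Tdp1 1 nM final; 15 min RT w/ cpd; substrate 15 nM, 5 min; beads 10 ug/ml, 10 min; AlphaScreen read. Neg ctrl: no enzyme.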
IL1B secr inh – qHTS for Inhibitors of Inflammasome Signaling: IL-1-beta AlphaLISA Primary Screen. THP-1 LPS/ATP IL-1B secretion, AlphaLISA, 16 h; active compounds read low. activity change, % at 57.5 µM. 4.7% of 360,000 active; in the data active = activity change below about -50%; inconclusive = mostly about -30% to -49%; also: % is scaled to controls: 0 for no effect and ±100 for the full control effect
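THP-1 cells pretreated 1 hr with compounds (up to 57.5 uM final), then stimulated with LPS (250 ng/mL final) plus ATP (1.25 mM final); secreted IL-1B measured by AlphaLISA after 16 hr, decreased signal indicating inhibition.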
TGFb SMAD3 inh – qHTS for Inhibitors of TGF-b; Potency, µM (titrated, usually from 46.1 µM), without a hit: at the highest dose activity, negative = inhibition, actives largely listed as inhibitors; AID 588855, 2011; HepG2 CAGA-GFP TGF-b/SMAD3 reporter, GFP fluorescence, 18 h; TGF-beta stimulated, 500 pg/mL final; 1.2% of 410,000 active; also: potency is read from the fitted curve at half-maximal effect; % is scaled to controls: 0 for no effect and ±100 for the full control effect; nearly all actives have a fitted effect of over 65% in size
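Per well, imaged GFP fluorescence of HEPG2 CAGA-GFP cells gives the signal; cells get compound, then TGF-beta (500 pg/mL final), 18 h at 37 degrees C; %Activity versus -TGF-beta and +DMSO controls.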
TDP1 cell CPT – qHTS for Inhibitors of human tyrosyl-DNA phosphodiesterase 1 (TDP1): qHTS in cells in presence of CPT. chicken DT40 Tdp1-/-;hTDP1 cells + 20 nM CPT, ATP luminescence, 48 h. Potency, µM (top dose mostly 46.2 µM), without a hit: at the highest dose activity change, negative = growth inhibition, usual class: inhibitors. 12% of 420,000 active. AID 686979, 2013; also: potency is read from the fitted curve at half-maximal effect; % is scaled to controls: 0 for no effect and ±100 for the full control effect; nearly all actives have a fitted effect of over 55% in size
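Cell growth measured by CellTiter-Glo luminescence after a minimum 48 h, 37 C compound exposure with 20 nM CPT in Tdp1-knockout DT40 cells stably expressing hTDP1, seeded 400/well; qHTS titration format.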
TDP1 cell noCPT – qHTS for Inhibitors of human tyrosyl-DNA phosphodiesterase 1 (TDP1): qHTS in cells in absence of CPT | DT40 Tdp1-/- hTDP1 cells, no CPT, ATP luminescence, 48 h | Potency, µM (series often up to 46.2 µM), without a hit: top-dose activity change, negative = growth inhibition, hits mostly inhibitors | AID 686978, 2013 | 15% of 420,000 active; also: potency is read from the fitted curve at half-maximal effect; % is scaled to controls: 0 for no effect and ±100 for the full control effect; nearly all actives have a fitted effect of over 55% in size
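Camptothecin absent (DMSO only). Human TDP1-complemented DT40 knockout cells, 400 cells/well, 37 °C for minimum 48 hr; ATP measured via CellTiter-Glo, 30 min dark incubation, luminescence.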
* hit, by the source's call; i = inactive; ? = inconclusive; · = no result shown; [ ] = remark or other dose. Unless noted, calls follow the shape of the dose curve; as a rule, active = well fitted curve in the direction sought with a large enough effect; inconclusive = small, poorly fitted or top-dose-only effect, or another doubt; inactive = no such curve, though single readings can be large; an effect the other way counts as inactive or inconclusive.

SMILES | HepG2 viability | TDP1 block | IL1B secr inh | TGFb SMAD3 inh | TDP1 cell CPT | TDP1 cell noCPT
COc1ccccc1NS(=O)(=O)c1ccc(C(=O)NCC2(N(C)C)CCCCC2)cc1 | -6.5% | · | -1.6 | 3.3% | -19.3% | ?
NC(=O)C1c2ccccc2CCc2ccccc21 | · | 4.2% | · | · | -7.1% | -15.3%
COc1cccc(NC(=O)c2ccc(OC(F)(F)F)cc2)c1 | -28.1% | -1.9% | -12.3 | ? | -29.2% | ?
Cc1ccsc1C(=O)Nc1nc2ccccc2[nH]1 | -73.2% | 8.6% | 51.5 | ? | ? | ?
CCOC(=O)c1ccc(Nc2nc3nonc3nc2Nc2cccc(C)c2C)cc1 | -45.0% | 9.3% | · | ? | 2.59µM* | 2.06µM*
Cc1cccn2c(=O)c3cc(C(=O)NCc4ccccc4Cl)sc3nc12 | -0.9% | 4.5% | · | 17.0% | 4.2% | -4.4%
Cc1ccc(C(=O)Nc2cccc(S(=O)(=O)N3CCOCC3)c2)cc1[N+](=O)[O-] | 7.5% | 7.7% | -4.3 | -1.0% | 11.6µM* | ?
CC(Nc1nc(-c2cccnc2)nc2ccccc12)c1ccc(F)cc1 (stereo unspecified) | -17.6% | 9.2% | -67.8* | ? | 25.9µM* | 18.4µM*
COC(=O)C1=C(C)NC(C)=C(C(=O)OC(C)C)C1c1cccc2nonc12 (stereo unspecified) | 3.8% | 2.9% | -11.8 | -0.9% | ? | ?
Cc1cccc(C)c1NC(=O)CN1CCN(C/C=C/c2ccccc2)CC1 | -12.3% | · | 3.6 | -12.3% | ? | ?
CCOc1ccc(-c2cc(C(=O)NCCc3ccc(OC)c(OC)c3)[nH]n2)cc1 | -4.6% | 2.8% | · | -2.0% | ? | ?
COc1ccc(N(CC(=O)Nc2ccc(F)c(F)c2)S(=O)(=O)c2c(C)n[nH]c2C)cc1 | -0.9% | -6.8% | 0.0 | -6.3% | -6.0% | 6.1%
Fc1ccccc1NC(=S)NCCc1ccccc1 | -0.1% | -1.0% | 39.1 | 5.0% | 7.31µM* | 9.2µM*
NCCNC(=O)c1ccc(Cl)cn1 | · | 10.8% | · | · | -3.7% | -11.7%
FC(F)c1nc2nc(Cl)c(Cl)nc2[nH]1 | 6.9% | · | 40.7 | 5.6% | 16.4µM* | ?
COc1ccccc1N(C)S(=O)(=O)c1ccc(C(=O)NCc2ccc3c(c2)OCO3)cc1 | 0.0% | 6.5% | 0.7 | 0.9% | -14.3% | 23.1µM*
CC1=C(C(=O)OC2CCCCCC2)C(c2c(F)cccc2Cl)CC(=O)N1 (stereo unspecified) | -95.6% | 0.0%[12.3 µM] | · | ? | ? | 16.4µM*
Cc1cccc(C(=O)Nc2nc(C)c(C(=O)Nc3ccc4c(c3)CCC4)s2)c1 | -22.5% | 11.9% | 3.4 | ? | 23.1µM* | ?
O=C(Nc1nc(-c2cccnc2)cs1)c1cccc([N+](=O)[O-])c1 | -20.0% | 5.1% | -8.4 | 1.7% | -16.9% | 23.1µM*
CC1CCCN(C(=O)CSc2c3c(nc4cc(Cl)ccc24)CCCC3)C1 (stereo unspecified) | -31.3% | -1.3% | · | ? | 20.6µM* | 11.6µM*
Cc1ccc(C)c(Nc2nc3nonc3nc2N2CCOCC2)c1 | 1.5% | 4.0% | -10.3 | ? | 0.5% | -7.3%
Cc1nn(-c2ccccc2)c2nc(=O)n(-c3ccccc3)cc12 | -71.2% | 0.0% | -7.1 | -3.7% | 8.2µM* | 7.31µM*
Cc1ccc(NC(=O)c2ccc(N3CCOCC3)c([N+](=O)[O-])c2)cc1S(=O)(=O)N1CCOCC1 | -6.0% | 5.4% | -77.7* | -8.7% | 9.2µM* | 7.31µM*
Fc1cccc(COc2ccccc2CNc2ccccc2)c1 | -8.1% | -0.6% | -6.2 | ? | -14.3% | -36.2%
CCC(=O)N1CCc2cc(S(=O)(=O)CCC(=O)Nc3ccc(Cl)c(C(F)(F)F)c3)ccc21 | 0.5% | 0.0% | · | ? | 16.4µM* | 8.2µM*
SMILES | HepG2 viability | TDP1 block | IL1B secr inh | TGFb SMAD3 inh | TDP1 cell CPT | TDP1 cell noCPT
COc1ccc(CN(C)[C@H]2C[C@H]3c4[nH]c5ccccc5c4CCN3C[C@H]2[C@H](C)O)cc1 | -33.0% | · | -25.9 | -14.0% | ? | 18.4µM*
CCn1c(SCC(=O)NCc2ccco2)nc2ccccc2c1=O | -26.5% | 3.6% | 0.0 | 0.4% | -3.9% | -0.7%
CCCCCCCCN1C(=O)[C@H](CC(=O)NCCCCc2ccccc2)C[C@@]2(C(=O)OC)CC(C)(C)CC=C12 | · | · | 15.7 | · | 16.4µM* | 20.6µM*
COc1ccc(CCNc2nc3cc(OC)c(OC)cc3c3nc(-c4ccccc4)nn23)cc1OC | -19.9% | 0.0% | · | -7.2% | 5.8µM* | 2.91µM*
CN(C)c1cccc(C(=O)OCC(=O)N(C)c2ccccc2)c1 | 1.7% | 2.8% | -2.0 | 3.5% | -21.3% | -19.5%
COc1cccc(Oc2cn[nH]c2-c2ccc(O)cc2O)c1 | -22.8% | 6.9% | 14.7 | -3.5% | 9.2µM* | ?
COCCN(Cc1nc(-c2ccc(-c3ccccc3)cc2)oc1C)C(C)C | -25.5% | · | 13.3 | ? | 14.6µM* | 20.6µM*
CCOC(CNC(=O)c1cccn2c(=O)c3c(C)c(C)sc3nc12)OCC | -28.9% | · | 0.5 | -18.3% | 16.4µM* | 18.4µM*
Clc1nssc1=Nc1ccc(Br)cc1 | -30.6% | -1.2% | -96.9* | ? | 10.3µM* | 13µM*
CCOCCCNC(=O)c1cc(Sc2ccc(C)cc2)nc2ccccc12 | 9.7% | -1.2% | ? | 46.0% | -20.3% | ?
